The record followed here is PubChem BioAssay (NCATS).

Test [1] in a line: Drug repurposing screens with cells derived from glioblastoma tumor samples (AID 1345199). Further: potency means the concentration at half of the fitted maximal effect. On activity, negative = cell killing: on the % scale 0 is the no-effect control and ±100 the full control effect. On all read-outs here: nearly all actives have a fitted effect of over 40% in size. The settings on record: GBM patient neurospheres viability, ATP luminescence, 48 h; for Potency: tumour line A. Put shortly: (§1)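 Four patient lines of CD133+ GBM neurospheres were screened at several concentrations; hits were retested in those lines plus three slower-growing GBM lines, using 48-hour treatment and ATP-based viability.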

Test [2] can be described thus: P-glycoprotein substrates identified in KB-8-5-11 adenocarcinoma cell line, qHTS therapeutic library screen (AID 1346987). Further: nearly all actives have a fitted effect of over 65% in size. Further: potency means the concentration at half of the fitted maximal effect. On activity change, negative = cytotoxicity: on the % scale 0 is the no-effect control and ±100 the full control effect. Put shortly:
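Steps: plate 500 KB-8-5-11 cells/well in DMEM + 10% FCS (colchicine removed); pin compounds in dose-response; incubate 72 h, 37 degree C, 5% CO2; add CellTiter-Glo, 5 min; read luminescence.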
Background: Quantitative high-throughput screening tests each substance at several concentrations.

Test [3] concerns the target Rap guanine nucleotide exchange factor 3 (Homo sapiens) (UniProt O95398). The test can be described thus: Confirmatory qHTS for antagonist of cAMP-regulated guanine nucleotide exchange factor 3 (EPAC1) (AID 1645880).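 Further: plate controls were DMSO only for no effect and full effect of the ATA control for full effect; nearly all actives have a fitted effect of over 55% in size.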 Put shortly:
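Nucleotide exchange uses 100 nM EPAC1, 250 nM RAP1B-BODIPY-GDP and 50 uM GDP, with compounds in a concentration-titration series. After 5 min at room temperature, fluorescence (480 nm ex/540 nm em) is read every 5 min for 30 min. Data are normalized to control ATA and DMSO.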

Test [4] has the same target. The test can be described thus: Confirmatory qHTS for agonist of cAMP-regulated guanine nucleotide exchange factor 3 (EPAC1) (AID 1645881).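 Further: EPAC1 catalysed release of BODIPY-GDP from Rap1B seen as fluorescence loss; 100% = effect of cAMP agonist control; nearly all actives have a fitted effect of over 75% in size.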
In test [5] the target is Rap guanine nucleotide exchange factor 4 (Homo sapiens) (UniProt Q8WZA2). The test can be described thus: Confirmatory qHTS for agonist of cAMP-regulated guanine nucleotide exchange factor 4 (EPAC2) (AID 1645884).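 Further: nucleotide exchange releases bodipy-GDP from Rap1 and this lowers its fluorescence; on the % scale 0 is the no-effect control and ±100 the full control effect; nearly all actives have a fitted effect of over 65% in size.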
The target in test [6] is Glutathione peroxidase 1 (Homo sapiens) (UniProt P07203). The test can be described thus: Primary qHTS Assay for Inhibitors of Recombinant Selenoprotein Glutathione Peroxidase 1 (GPX1) (AID 1845191). Further: nearly all actives have a fitted effect of over 65% in size. Put shortly: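 Recombinant GPX1 (10 nM final) was preincubated with compound for 30 min at room temperature, then reacted with 1 mM GSH, 0.5 mM CHP, 0.5 mM NADPH and 100 nM glutathione reductase; NADPH fluorescence (340/450 nm) was read at 0 and 15 min.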

Test [7] has as its target Phospholipid hydroperoxide glutathione peroxidase GPX4 (Homo sapiens) (UniProt P36969). Nature of the test: Primary qHTS Assay for Inhibitors of Recombinant Selenoprotein Glutathione Peroxidase 4 (GPX4) (AID 1845192). Further: nearly all actives have a fitted effect of over 65% in size. The settings on record: outcome: dose series up to 50 µM unless noted. Put shortly:
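GR-coupled readout: 100 nM GR, 1 mM GSH, 0.5 mM NADPH; NADPH fluorescence (ex 340/em 450 nm) read at t=0 and after 15 min RT. GPX4 200 nM, preincubated 30 min with compound; substrate 0.5 mM CHP.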

Test [8] concerns the target Cytochrome P450 3A4 (Homo sapiens) (UniProt P08684). Nature of the test: qHTS Assay for Inhibitors and Substrates of Cytochrome P450 3A4 (AID 884). Further: potency means the concentration at half of the fitted maximal effect; nearly all actives have a fitted effect of over 50% in size. Put shortly:
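20 nM human CYP3A4 with 25 uM Luciferin-PPXE (at KM) in 200 mM KPO4, preincubated 10 min with compound; NADPH regeneration started a 60 min RT reaction. Luciferin detected by luminescence, normalized to 57 uM ketoconazole as full inhibition.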

Test [9] shares this target. Nature of the test: qHTS Assay for Activators of Cytochrome P450 3A4 (AID 885). Further: nearly all actives have a fitted effect of over 65% in size. Put shortly:
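20nM CYP3A4 + 25uM Luciferin-PPXE (=KM), 200mM KPO4; cpd 10 min RT; NADPH regen, 60 min RT; stop w/ detection buffer, 20 min; luminescence. Normalized to 57 uM ketoconazole.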

A short description of test [10]: P-glycoprotein substrates identified in KB-3-1 adenocarcinoma cell line, qHTS therapeutic library screen (AID 1346986). Further: nearly all actives have a fitted effect of over 60% in size.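 Further: potency means the concentration at half of the fitted maximal effect; potency is for cytotoxicity meaning loss of cell viability.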 On activity change, negative = cytotoxicity: on the % scale 0 is the no-effect control and ±100 the full control effect. Put shortly:
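Resistance attributable to P-gp was assessed by comparing AC50 in KB-8-5-11 with parental KB-3-1 and by tariquidar reversal. Cells were exposed 72 h and viability read by CellTiter-Glo.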

Test [11] relates to Zika virus NS2B-NS3 protease. Nature of the test: Primary screen GU AMC qHTS for Zika virus inhibitors (AID 1347154).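 Further: 0% = no-inhibitor control and -100% = no-enzyme control; nearly all actives have a fitted effect of over 70% in size.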 Put shortly: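 Unlinked Zika NS2B hydrophilic domain/NS3 protease domain noncovalent complex (25 nM final) in 10 mM Tris-HCl pH 8.0, 0.01% Tween 20, with AMC peptide substrate. Fluorescence (ex 340, em 450 nm) change over 15 min, room temperature; percent inhibition fitted to 4-parameter Hill equation.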

Test [12] in a line: Counterscreen qHTS for small molecule stabilizers of the endoplasmic reticulum resident proteome: GLuc-NoTag assay (AID 1508627).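 Further: 0% = thapsigargin alone and -100% = DMSO vehicle control.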 Put shortly: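 SH-SY5Y cells stably expressing constitutively secreted GLuc (no SERCaMP tag) were pre-incubated 5 h, treated with compound for 19 h, then 100 nM thapsigargin for 4 h at 37C; medium GLuc read by coelenterazine luminescence.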
Background: Counterscreens check selectivity or assay interference.

Test [13] can be described thus: Confirmatory qHTS for small molecule stabilizers of the endoplasmic reticulum resident proteome: Secreted ER Calcium Modulated Protein (SERCaMP) assay (AID 1508628). Further: on the % scale 0 is the no-effect control and ±100 the full control effect; nearly all actives have a fitted effect of over 40% in size. Put shortly: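 SH-SY5Y cells stably expressing GLuc-SERCaMP, treated 16 h with compound (primary 1.53, 7.67, 38.3 uM; confirmation 11 concentrations, up to 76.6 uM), then 100 nM thapsigargin for 4 h. Secreted Gaussia luciferase in medium read by coelenterazine luminescence.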

Test [14] is described as follows: Cell Viability qHTS for small molecule stabilizers of the endoplasmic reticulum resident proteome (AID 1508629).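 Further: potency means the concentration at half of the fitted maximal effect; compound exposure about 46 h in total before the viability read.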 The following applies: cell viability counter-screen, 100 nM thapsigargin for final 4 h.
For test [15], the target named is Luciferin 4-monooxygenase (Photinus pyralis) (UniProt P08659). The test can be described thus: Biochemical firefly luciferase enzyme assay for NPC (AID 624030).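 Further: purified P. pyralis luciferase at 10 nM with luciferin and ATP substrate; 0% = DMSO and -100% = full luciferase inhibition by PTC124 control; nearly all actives have a fitted effect of over 70% in size.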 Put shortly: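 Counter-screen for direct inhibition of the luciferase enzyme by approved-drug library compounds, run at 10 nM enzyme in 50 mM Tris acetate (final). Luminescence was read within 5 min of enzyme-buffer addition and normalized to PTC124 versus DMSO (0%).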

In test [16] the test system is astro (control astrocytes). The test can be described thus: Drug repurposing screens with cells derived from glioblastoma tumor samples (AID 1345199). Further: nearly all actives have a fitted effect of over 40% in size. Further: potency means the concentration at half of the fitted maximal effect. On activity, negative = cell killing: on the % scale 0 is the no-effect control and ±100 the full control effect. The following applies: viability, ATP luminescence, 48 h; series mostly up to 45.9 µM. Put shortly: as §1
Test [17] in a line: qHTS to identify inhibitors of the type 1 interferon - major histocompatibility complex class I in skeletal muscle: primary screen against the NCATS Mechanism Interrogation Plate v5.0 (MIPE) Libary (AID 1347411). Put shortly:
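Luminescence from HiBiT-tagged endogenous HLA-B*08:01 served as the MHC class I read-out. CRISPR-engineered C25cl48 human myoblasts received 4.0 ng/ml IFN-beta plus compound for 24 hrs, with an 11-point, 1:3 series topping at 46 uM final.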

A short description of test [18]: Primary qHTS for inhibitors of nuclear receptor binding SET domain protein 2 (NSD2) in an isogenic RCH-ACV NSD2 p.E1099K mutant (9B) (AID 1645876). Further: potency means the concentration at half of the fitted maximal effect; nearly all actives have a fitted effect of over 70% in size.
The nature of test [19]: Primary qHTS for inhibitors of nuclear receptor binding SET domain protein 2 (NSD2) in an RCH-ACV wild type WT cells (2C) (AID 1645877). Further: potency means the concentration at half of the fitted maximal effect; nearly all actives have a fitted effect of over 70% in size.
Test [20] can be described thus: qHTS drug screen for cell cycle checkpoint inhibitors in PARPi-resistant BRCA-mutant ovarian cancer cell lines. (AID 1963452; calls by dose curve). The following applies: PEO1/OlaR viability, CellTiter-Glo luminescence, 96 h, stronger effect = lower value. Put shortly: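 PEO1, PEO4 and PEO1/OlaR ovarian cancer cells, 600 per well, exposed 96 h at 37C to a dilution series. Viability read by CellTiter-Glo luminescence, normalized to DMSO and empty wells; activity summarized as Z-AUC.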

Test [21] is described as follows: qHTS assay to identify inhibitors of the type 1 interferon - major histocompatibility complex class I in skeletal muscle: Counter screen cell viability and HiBit confirmation (AID 1347412). Further: nearly all actives have a fitted effect of over 60% in size. Further: potency means the concentration at half of the fitted maximal effect. The settings on record: iHSKM muscle cells + IFN-b, HiBiT or CellTiter-Glo, 24 h. Put shortly: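 Myoblasts (C25cl48, HLA-B HiBiT) seeded in medium without dexamethasone, IFN-b 4 ng/ml added except unstimulated columns; 1 hr later compounds pinned (12-pt 1:3, top 46 uM final). Incubated 24 hrs, lysed 10 min, luminescence measured.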

The mark [22] stands for this setting: at 45.9 µM (top of the series), tumour line B.
Setting [23] is: at 45.9 µM (top of the series), tumour line D.
Where [24] appears, read: at 46.1 µM (top of the series), tumour line C.

Inconclusive results are not listed. The source made the active and inactive calls. Unless noted, the call rests on the fitted dose curve; in most records, active means well fitted curve in the direction sought with a large enough effect; inconclusive means small, poorly fitted or top-dose-only effect, or another doubt; inactive means no such curve, though single readings can be large; an effect the other way counts as inactive or inconclusive.

Sequence of Glutathione peroxidase 1 (Homo sapiens) (P07203 whole entry, looked up): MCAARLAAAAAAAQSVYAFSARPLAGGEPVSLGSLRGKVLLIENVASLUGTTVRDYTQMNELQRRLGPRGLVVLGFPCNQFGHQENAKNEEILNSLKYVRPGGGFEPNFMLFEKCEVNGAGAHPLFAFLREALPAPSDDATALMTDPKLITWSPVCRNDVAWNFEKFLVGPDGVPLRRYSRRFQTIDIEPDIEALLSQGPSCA
Sequence of Phospholipid hydroperoxide glutathione peroxidase GPX4 (Homo sapiens) (P36969 whole entry, looked up): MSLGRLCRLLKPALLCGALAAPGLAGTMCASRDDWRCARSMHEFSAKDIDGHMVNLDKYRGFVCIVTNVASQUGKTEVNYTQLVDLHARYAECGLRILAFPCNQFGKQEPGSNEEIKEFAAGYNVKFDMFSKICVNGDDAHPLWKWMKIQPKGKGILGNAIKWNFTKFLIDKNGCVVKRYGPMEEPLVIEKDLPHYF
Sequence of Cytochrome P450 3A4 (Homo sapiens) (P08684 whole entry, looked up): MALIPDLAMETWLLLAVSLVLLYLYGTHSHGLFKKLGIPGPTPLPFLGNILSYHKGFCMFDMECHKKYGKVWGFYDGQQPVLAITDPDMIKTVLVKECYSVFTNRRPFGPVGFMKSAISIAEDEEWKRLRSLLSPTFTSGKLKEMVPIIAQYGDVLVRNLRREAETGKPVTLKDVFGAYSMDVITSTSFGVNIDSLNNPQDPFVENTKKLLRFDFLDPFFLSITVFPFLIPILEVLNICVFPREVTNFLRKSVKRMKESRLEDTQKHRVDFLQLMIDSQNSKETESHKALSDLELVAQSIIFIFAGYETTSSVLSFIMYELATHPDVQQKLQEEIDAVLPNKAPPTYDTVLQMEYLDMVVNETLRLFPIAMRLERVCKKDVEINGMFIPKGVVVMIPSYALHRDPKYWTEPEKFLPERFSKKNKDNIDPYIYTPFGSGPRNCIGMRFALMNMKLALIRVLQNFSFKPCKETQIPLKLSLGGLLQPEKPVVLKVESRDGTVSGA
Sequence of Rap guanine nucleotide exchange factor 3 (Homo sapiens) (O95398 whole entry, looked up): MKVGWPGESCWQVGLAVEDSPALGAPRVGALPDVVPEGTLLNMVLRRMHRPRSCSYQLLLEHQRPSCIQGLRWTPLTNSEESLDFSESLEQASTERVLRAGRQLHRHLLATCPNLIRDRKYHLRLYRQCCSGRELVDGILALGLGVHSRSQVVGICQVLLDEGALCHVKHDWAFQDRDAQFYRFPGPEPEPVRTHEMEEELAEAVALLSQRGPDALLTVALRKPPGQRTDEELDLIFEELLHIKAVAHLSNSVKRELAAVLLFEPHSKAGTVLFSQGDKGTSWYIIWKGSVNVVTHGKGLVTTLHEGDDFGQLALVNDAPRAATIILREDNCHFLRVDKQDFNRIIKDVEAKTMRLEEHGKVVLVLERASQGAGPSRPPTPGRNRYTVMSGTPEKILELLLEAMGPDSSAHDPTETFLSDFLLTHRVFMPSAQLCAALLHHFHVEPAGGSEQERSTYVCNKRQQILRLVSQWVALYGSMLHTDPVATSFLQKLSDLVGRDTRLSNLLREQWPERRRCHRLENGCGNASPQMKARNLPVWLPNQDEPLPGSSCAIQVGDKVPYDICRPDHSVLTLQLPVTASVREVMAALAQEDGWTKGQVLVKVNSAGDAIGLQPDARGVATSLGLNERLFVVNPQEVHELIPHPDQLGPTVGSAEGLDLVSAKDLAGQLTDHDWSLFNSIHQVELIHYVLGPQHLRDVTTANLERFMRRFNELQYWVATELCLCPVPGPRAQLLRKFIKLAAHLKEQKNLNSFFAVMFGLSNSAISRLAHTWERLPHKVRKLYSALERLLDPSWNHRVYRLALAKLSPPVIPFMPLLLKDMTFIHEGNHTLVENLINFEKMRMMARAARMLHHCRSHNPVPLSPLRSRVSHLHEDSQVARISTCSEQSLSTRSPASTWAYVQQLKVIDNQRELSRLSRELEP
Sequence of Luciferin 4-monooxygenase (Photinus pyralis) (P08659 whole entry, looked up): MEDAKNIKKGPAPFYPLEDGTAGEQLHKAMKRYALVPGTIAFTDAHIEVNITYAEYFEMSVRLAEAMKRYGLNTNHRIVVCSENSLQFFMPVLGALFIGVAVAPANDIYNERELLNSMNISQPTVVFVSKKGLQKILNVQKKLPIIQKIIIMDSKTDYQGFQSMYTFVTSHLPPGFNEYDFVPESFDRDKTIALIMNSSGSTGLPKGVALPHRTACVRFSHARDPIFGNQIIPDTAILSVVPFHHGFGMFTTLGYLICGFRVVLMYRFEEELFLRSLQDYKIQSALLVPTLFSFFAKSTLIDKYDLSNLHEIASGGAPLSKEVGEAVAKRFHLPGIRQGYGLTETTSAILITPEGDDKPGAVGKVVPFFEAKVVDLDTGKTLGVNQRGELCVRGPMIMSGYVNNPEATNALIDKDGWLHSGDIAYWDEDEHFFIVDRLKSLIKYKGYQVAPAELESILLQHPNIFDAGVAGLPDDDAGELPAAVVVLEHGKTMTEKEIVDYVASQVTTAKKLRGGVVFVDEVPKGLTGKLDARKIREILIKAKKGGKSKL
Sequence of Rap guanine nucleotide exchange factor 4 (Homo sapiens) (Q8WZA2 whole entry, looked up): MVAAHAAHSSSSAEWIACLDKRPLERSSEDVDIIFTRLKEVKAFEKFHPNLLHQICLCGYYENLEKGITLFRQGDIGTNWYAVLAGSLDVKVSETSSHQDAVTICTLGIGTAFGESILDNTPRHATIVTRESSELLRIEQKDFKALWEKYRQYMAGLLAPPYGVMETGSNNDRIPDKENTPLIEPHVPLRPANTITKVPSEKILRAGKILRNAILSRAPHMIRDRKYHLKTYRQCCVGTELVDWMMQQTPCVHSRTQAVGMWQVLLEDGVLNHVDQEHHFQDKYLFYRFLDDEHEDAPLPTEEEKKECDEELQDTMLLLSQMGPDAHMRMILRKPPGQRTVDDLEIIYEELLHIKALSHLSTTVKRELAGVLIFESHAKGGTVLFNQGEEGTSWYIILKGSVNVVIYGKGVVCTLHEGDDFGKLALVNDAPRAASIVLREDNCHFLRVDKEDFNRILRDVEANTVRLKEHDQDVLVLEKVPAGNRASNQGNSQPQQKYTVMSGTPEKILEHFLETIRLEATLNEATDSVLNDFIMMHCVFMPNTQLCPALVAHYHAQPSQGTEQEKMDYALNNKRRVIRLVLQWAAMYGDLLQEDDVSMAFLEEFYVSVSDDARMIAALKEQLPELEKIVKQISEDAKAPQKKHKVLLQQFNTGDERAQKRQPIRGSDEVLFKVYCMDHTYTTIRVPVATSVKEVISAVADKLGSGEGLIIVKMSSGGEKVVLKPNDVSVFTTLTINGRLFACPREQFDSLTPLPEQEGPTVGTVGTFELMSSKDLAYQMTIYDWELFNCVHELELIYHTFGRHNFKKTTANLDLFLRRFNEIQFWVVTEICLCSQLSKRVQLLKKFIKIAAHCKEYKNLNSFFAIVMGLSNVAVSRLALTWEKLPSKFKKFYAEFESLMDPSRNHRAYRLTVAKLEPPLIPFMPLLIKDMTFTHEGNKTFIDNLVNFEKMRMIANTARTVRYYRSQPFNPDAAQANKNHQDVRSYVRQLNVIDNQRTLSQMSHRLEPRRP

For the compound `C=C1/C(=C\C=C2/CCC[C@]3(C)[C@@H]([C@H](C)OCCC(C)(C)O)CC[C@@H]23)C[C@@H](O)C[C@@H]1O`, the activity, negative = cell killing in test [1] (setting [22]) was -19.1% (inactive); in [1] (setting [23]) it was -17.2% (inactive); in test [1] (setting [24]), -27.4% (inactive). In addition, the Potency in test [1] was 25.1 µM (active).

For `C#C[C@]1(OC(C)=O)CC[C@H]2[C@@H]3CCC4=CC(=O)CC[C@@H]4[C@H]3CC[C@@]21C`, the Potency in test [2] was 3.66 µM (active); in [1], 35.5 µM (active). In addition, the Potency entry in [3], in test [6] and in test [7] was “inactive” in each case. In addition, the call in test [4] and in [5] was inactive. Further, the figures for the activity, negative = cell killing in test [1] (setting [22]) and in [1] (setting [24]) were -16% (inactive) and -23.2% (inactive), respectively.

`CS(=O)(=O)CCNCc1nc(-c2ccc3ncnc(Nc4ccc(OCc5cccc(F)c5)c(Cl)c4)c3c2)cs1`: the values for the Potency in test [8] and in test [14] were 2.51 µM (active) and 15.8 µM (active), respectively. Also, the Potency result in [9], in test [11], in [12] and in [13] was “inactive” in each case. Further, in test [10], the activity change, negative = cytotoxicity was 4.91% [at 9.29 µM] (inactive). Moreover, the outcome in [2] was “inactive [at 9.29 µM]”; in test [6], “inactive [at 9.52 µM]”.

`COC(=O)[C@]12CCC(C)(C)C[C@@H]1[C@@H]1C(=O)C=C3[C@]4(C)C=C(C#N)C(=O)C(C)(C)[C@@H]4CC[C@@]3(C)[C@]1(C)CC2`: the Potency in test [10] and in test [2] was 1.46 µM (active) throughout.

In the case of `CCCCCCCCCCCCCCCCSCC(COC)COP(=O)([O-])OCC[N+](C)(C)C` (configuration not stated), the Potency entry in test [15], in test [2] and in [16] was “inactive” throughout. In addition, the figures for the activity, negative = cell killing in test [1] (setting [23]) and in test [1] (setting [24]) were -10.7% (inactive) and 5.78% (inactive), respectively. In addition, the Potency in test [1] is 22.4 µM (active).

Turning to `COc1cc(F)ccc1-c1ncnc(Nc2cccc(CS(C)(=N)=O)c2)n1` (configuration not stated), the Potency is 1.46 µM (active) in [10]; 5.17 µM (active) in test [2]; 2.34 µM (active) in [17]; 525 nM (active) in [18]; 372 nM (active) in test [19]; 991 nM (active) in test [21] (HiBiT). Moreover, the Potency result in test [6] and in test [7] was “inactive” throughout. Also, the Z-AUC is -0.906 (inactive) in test [20], -1.2 in test [20] (measured here: PEO1 parental Z-AUC) and -0.831 in [20] (measured here: PEO4 Z-AUC). Further, the activity change, negative = inhibition in test [21] (Viability, at 45.9 µM (top of the series)) is -16.3% (inactive).
